Results on 6 compounds are retold here after PubChem BioAssay.

Active and inactive are the calls of the source.

Assay [1] has as its system Plasmodium falciparum Sir2 (PF13_0152, Sir2A). Description: Plasmodium falciparum Sir2A binding compounds – biochemical, small-molecule microarray, 635 nm fluorescence, primary screen (AID 1098).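 Note: score merges spot fluorescence intensity with its signal-to-noise ratio.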 The settings on record: fluorescence 635 nm, higher = more signal.
The nature of assay [2]: probe aDKK1 binding to arrayed compounds – biochemical, biotinylated probe, 635/667 nm fluorescence, primary screen (AID 1099).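 Note: score merges 667nm spot fluorescence with signal to noise across triplicate slides.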 The settings on record: small-molecule microarray, higher = more signal.
The nature of assay [3]: probe aCHRDL2 binding to arrayed compounds – biochemical, biotinylated probe, 635/667 nm fluorescence, primary screen (AID 1100). The settings on record: small-molecule microarray, higher = more signal.
Assay [4] can be described thus: change in splice reporter luminescence, either direction, cell-based, HEK293, spliceosome inhibition project, primary screen (AID 1101).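 Note: HEK293 cells carrying a splicing-competent luciferase reporter gene; test concentration not given here.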 The settings on record: HEK293 splicing luciferase reporter, 24 h, higher = more signal, called active from +8 up or from −8 down.
Assay [5] concerns the target Fibroblast growth factor 10 (Homo sapiens) (UniProt O15520). As to the kind of experiment: compounds binding fibroblast growth factor 10 – biochemical, small-molecule microarray, 635 nm fluorescence, primary screen (AID 1102). The settings on record: FGF10 binding, fluorescence 635 nm, higher = more signal.
Assay [6] relates to glycogen synthase kinase-3 (GSK3A per assay name; protocol says GSK3B). Description: compounds binding glycogen synthase kinase-3 – biochemical, small-molecule microarray, 635 nm fluorescence, GSK3A, primary screen (AID 1103). Note: the record names both GSK3A and GSK3B. The settings on record: fluorescence 635 nm, higher = more signal.
Assay [7] addresses Epidermal growth factor receptor (Homo sapiens) (UniProt P00533). Description: compounds binding epidermal growth factor receptor – biochemical, small-molecule microarray, 635 nm fluorescence, primary screen (AID 1104).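 Note: score merges 667 nm emission intensity with spot signal to noise over triplicate slides.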 The settings on record: EGFR binding, higher = more signal.
Assay [8] deals with Follistatin-related protein 3 (Homo sapiens) (UniProt O95633). As to the kind of experiment: compounds binding follistatin-related protein 3 – biochemical, small-molecule microarray, 635 nm fluorescence, primary screen (AID 1105).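 Note: score merges emission near 667 nm and signal to noise per printed spot across three slides.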 The settings on record: FSTL3 binding, higher = more signal.
Sequence of Follistatin-related protein 3 (Homo sapiens) (O95633 whole entry, looked up): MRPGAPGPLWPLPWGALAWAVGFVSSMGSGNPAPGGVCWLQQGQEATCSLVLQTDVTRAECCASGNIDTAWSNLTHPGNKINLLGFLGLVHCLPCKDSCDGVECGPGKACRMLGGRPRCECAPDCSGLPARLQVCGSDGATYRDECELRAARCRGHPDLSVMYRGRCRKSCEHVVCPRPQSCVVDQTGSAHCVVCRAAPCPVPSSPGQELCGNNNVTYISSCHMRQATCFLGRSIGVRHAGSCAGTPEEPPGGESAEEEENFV
Assay [9] has as its target Dickkopf-related protein 1 (Homo sapiens) (UniProt O94907). As to the kind of experiment: small molecules binding DKK1 protein – biochemical, small-molecule microarray, 635 nm fluorescence scan, primary screen (AID 1106).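 Note: score merges emission near 667 nm with signal to noise over three replicate slides.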 The settings on record: higher = more signal.
For assay [10], the system named is Inhibin beta A chain (activin A). As to the kind of experiment: small molecules binding activin A – biochemical, small-molecule microarray, 635 nm fluorescence scan, primary screen (AID 1107).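 Note: mouse activin A protein probed at 4.33 µg/mL on printed slides; score merges bound-protein fluorescence near 667 nm with spot signal-to-noise.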 The settings on record: INHBA, higher = more signal.
The test system of assay [11] is Human papillomavirus type 1a protein E7 (residues 44-93). As to the kind of experiment: small molecules binding HPV E7 44-93 – biochemical, small-molecule microarray, residues 44-93, 635 nm fluorescence, primary screen (AID 1108).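 Note: E7 fragment applied at 1 µg/mL in TBST for 1 h at 4 C; score combines spot fluorescence with its signal to noise ratio.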 The settings on record: fluorescence 635 nm, higher = more signal.
Assay [12] can be described thus: hepatitis C replication reporter changes, two-sided – Huh7 cells, luciferase reporter, HCV replication inhibitor project, primary screen (AID 1109).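 Note: huh7 hepatoma cells harbouring a luciferase neomycin HCV replicon reporter; luciferase luminescence as measure of HCV replicon replication; test concentration not given here.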 The settings on record: Huh7 HCV replicon luciferase reporter, 48 h; higher = more signal.
In assay [13] the target is Left-right determination factor 2 (Homo sapiens) (UniProt O00292). As to the kind of experiment: small molecules binding LEFTY2 protein – biochemical, small-molecule microarray, 635 nm fluorescence scan, primary screen (AID 1110). The settings on record: higher = more signal.
Sequence of Left-right determination factor 2 (Homo sapiens) (O00292 whole entry, looked up): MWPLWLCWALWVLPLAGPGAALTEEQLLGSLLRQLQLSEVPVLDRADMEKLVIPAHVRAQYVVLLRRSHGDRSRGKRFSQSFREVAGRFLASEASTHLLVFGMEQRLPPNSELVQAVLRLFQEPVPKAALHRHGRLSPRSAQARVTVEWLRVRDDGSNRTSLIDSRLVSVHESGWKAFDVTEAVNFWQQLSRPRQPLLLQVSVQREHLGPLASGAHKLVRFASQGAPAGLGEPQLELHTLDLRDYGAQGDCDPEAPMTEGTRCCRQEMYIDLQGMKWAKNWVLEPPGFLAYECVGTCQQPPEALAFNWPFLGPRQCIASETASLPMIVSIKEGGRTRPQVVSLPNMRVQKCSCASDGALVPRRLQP
For assay [14], the target named is Calmodulin-1 (Homo sapiens) (UniProt P0DP23). Description: small molecules binding calmodulin-1 with EGTA – biochemical, small-molecule microarray, Cy5-labelled CALM1, profiling panel (AID 1111).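 Note: labelled calmodulin applied in Tris saline Tween buffer holding calcium plus EGTA and DTT.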 The settings on record: Cy5-CALM1 binding fluorescence, higher = more signal.
Assay [15] has the same target. Description: small molecules binding Ca-loaded calmodulin-1 – biochemical, small-molecule microarray, Cy5-labelled CALM1, plus calcium, artefact control for SMM control-protein annotation, profiling panel (AID 1112).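 Note: score merges spot fluorescence with signal to noise from triplicate slides.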 The settings on record: Cy5-CALM1 binding fluorescence, higher = more signal.
Assay [16] in a line: probe aWnt5a binding to arrayed compounds – biochemical, biotinylated probe, 635/667 nm fluorescence, primary screen (AID 1113).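 Note: score merges 667 nm fluorescence intensity with signal-to-noise per printed feature.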 The settings on record: small-molecule microarray, higher = more signal.
The nature of assay [17]: probe aShh binding to arrayed compounds – biochemical, biotinylated probe, 635/667 nm fluorescence, primary screen (AID 1114).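 Note: probe is biotin-labelled aShh protein from a stem cell growth factor screen; measures binding of labelled protein to compounds printed on the slide; score merges feature fluorescence at 667 nm with signal-to-noise.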 The settings on record: small-molecule microarray, higher = more signal.
The nature of assay [18]: probe aNog binding to arrayed compounds – biochemical, biotinylated probe, 635/667 nm fluorescence, primary screen (AID 1115).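 Note: probe is biotinylated aNog protein used at 0.15 µg/mL for 1 h at 4 C; z-score combines 667 nm fluorescence of each spot with its signal to noise.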 The settings on record: small-molecule microarray, higher = more signal.
Assay [19] deals with Torsin-1A-interacting protein 1 (Homo sapiens) (UniProt Q5JTV8). As to the kind of experiment: compound microarray binding of lysate hLAP1 – cell lysate, small-molecule microarray, COS7 lysate, 635/667 nm fluorescence, primary screen (AID 1116). The settings on record: 635 nm fluorescence, higher = more signal.
Sequence of Torsin-1A-interacting protein 1 (Homo sapiens) (Q5JTV8 whole entry, looked up): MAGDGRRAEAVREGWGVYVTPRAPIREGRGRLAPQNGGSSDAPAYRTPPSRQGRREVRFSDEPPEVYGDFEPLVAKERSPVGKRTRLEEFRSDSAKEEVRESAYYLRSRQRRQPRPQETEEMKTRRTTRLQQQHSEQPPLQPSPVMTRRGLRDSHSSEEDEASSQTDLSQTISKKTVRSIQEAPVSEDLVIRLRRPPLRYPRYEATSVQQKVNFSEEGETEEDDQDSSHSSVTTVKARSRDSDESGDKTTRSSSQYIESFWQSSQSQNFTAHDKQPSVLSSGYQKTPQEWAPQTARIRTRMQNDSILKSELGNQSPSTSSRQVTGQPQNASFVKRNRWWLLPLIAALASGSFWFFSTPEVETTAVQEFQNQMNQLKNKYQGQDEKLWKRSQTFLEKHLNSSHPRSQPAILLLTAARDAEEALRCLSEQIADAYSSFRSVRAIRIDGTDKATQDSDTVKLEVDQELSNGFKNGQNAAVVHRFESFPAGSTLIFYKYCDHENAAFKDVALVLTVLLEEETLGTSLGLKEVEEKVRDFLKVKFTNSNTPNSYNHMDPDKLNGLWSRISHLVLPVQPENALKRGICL
Assay [20] deals with Alpha-bungarotoxin (Bungarus multicinctus) (UniProt P60615). Description: compounds binding labelled alpha-BTX control protein – biochemical, small-molecule microarray, Alexa647 label, 635/667 nm fluorescence, artefact control for SMM control protein annotation, profiling panel (AID 1117). The settings on record: alpha-BTX-A647 binding fluorescence, higher = more signal.
Sequence of Alpha-bungarotoxin (Bungarus multicinctus) (P60615 whole entry, looked up): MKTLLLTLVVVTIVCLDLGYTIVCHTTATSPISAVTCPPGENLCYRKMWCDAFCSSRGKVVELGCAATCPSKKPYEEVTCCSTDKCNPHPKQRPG

Sequence of Epidermal growth factor receptor (Homo sapiens) (P00533 whole entry, looked up): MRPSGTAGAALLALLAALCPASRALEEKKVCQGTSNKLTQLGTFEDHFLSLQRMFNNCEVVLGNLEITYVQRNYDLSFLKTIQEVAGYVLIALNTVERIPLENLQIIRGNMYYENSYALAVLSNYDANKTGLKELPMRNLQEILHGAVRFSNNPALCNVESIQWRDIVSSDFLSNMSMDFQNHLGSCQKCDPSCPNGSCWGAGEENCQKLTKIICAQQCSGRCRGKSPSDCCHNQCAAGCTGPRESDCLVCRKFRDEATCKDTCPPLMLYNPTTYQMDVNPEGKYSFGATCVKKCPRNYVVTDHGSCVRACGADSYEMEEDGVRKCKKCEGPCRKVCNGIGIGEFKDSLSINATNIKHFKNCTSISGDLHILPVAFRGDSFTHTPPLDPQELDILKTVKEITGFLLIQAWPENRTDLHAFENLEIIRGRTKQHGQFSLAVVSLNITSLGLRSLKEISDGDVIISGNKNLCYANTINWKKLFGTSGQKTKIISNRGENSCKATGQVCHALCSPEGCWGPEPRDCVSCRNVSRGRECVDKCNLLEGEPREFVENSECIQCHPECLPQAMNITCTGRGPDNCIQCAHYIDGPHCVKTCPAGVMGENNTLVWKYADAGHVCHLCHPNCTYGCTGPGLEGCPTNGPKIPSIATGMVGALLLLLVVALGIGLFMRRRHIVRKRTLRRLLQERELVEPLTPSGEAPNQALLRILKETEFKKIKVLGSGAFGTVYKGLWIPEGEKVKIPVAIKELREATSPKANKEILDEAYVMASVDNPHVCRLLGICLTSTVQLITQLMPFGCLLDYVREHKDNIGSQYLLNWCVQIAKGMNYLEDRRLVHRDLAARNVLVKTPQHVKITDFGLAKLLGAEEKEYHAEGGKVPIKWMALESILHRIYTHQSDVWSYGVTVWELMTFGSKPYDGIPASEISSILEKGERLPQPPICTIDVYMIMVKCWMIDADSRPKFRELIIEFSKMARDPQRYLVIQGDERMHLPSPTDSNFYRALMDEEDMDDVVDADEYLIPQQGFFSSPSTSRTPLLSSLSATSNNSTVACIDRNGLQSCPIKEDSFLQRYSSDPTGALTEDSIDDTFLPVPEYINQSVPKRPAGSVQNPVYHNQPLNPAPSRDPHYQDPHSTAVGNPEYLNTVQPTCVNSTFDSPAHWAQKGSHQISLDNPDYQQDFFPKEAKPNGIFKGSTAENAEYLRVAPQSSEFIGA
Sequence of Dickkopf-related protein 1 (Homo sapiens) (O94907 whole entry, looked up): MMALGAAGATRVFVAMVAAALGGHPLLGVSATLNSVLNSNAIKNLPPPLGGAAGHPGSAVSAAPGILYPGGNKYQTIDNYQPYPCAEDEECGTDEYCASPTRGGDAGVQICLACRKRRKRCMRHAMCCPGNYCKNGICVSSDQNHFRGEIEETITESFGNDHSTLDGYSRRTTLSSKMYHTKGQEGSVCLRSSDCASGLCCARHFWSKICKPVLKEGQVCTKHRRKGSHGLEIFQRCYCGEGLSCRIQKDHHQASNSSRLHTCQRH
Sequence of Fibroblast growth factor 10 (Homo sapiens) (O15520 whole entry, looked up): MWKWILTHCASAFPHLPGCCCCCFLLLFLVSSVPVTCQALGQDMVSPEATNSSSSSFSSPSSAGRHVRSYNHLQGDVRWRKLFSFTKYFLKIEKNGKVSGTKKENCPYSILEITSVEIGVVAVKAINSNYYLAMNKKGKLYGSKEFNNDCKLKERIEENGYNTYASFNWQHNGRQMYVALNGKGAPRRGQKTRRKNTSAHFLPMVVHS

For `CCOC(=O)[C@H](Cc1ccccc1)NC(=O)CCC1CC(OC(=O)NCCc2ccc(F)cc2)CC2(CCCC(COC(=O)NCC(c3ccccc3)c3ccccc3)O2)O1` (stereo not given in full), the composite z-score was 0.892 in assay [1]; -0.273 in assay [2]; -0.368 in assay [3]; 0.617 in [5]; 0.729 in assay [6]; 0.374 in assay [7]. In addition, the composite z-score in [8] is 0.979; in assay [9], 0.898; in [10], -0.235; in assay [11], 1.33; in assay [13], 0.414; in [14], 0.53. Moreover, the composite z-score was -0.658 in [15]; -0.124 in [16]; -0.0146 in [17]; -0.0496 in [18]; 2.49 in assay [19]; 0.0051 in assay [20]. In addition, the z-score is 0.378 (inactive) in assay [4] and 0.0395 in [12].

For `COCCOC(=O)N1C(=O)[C@@]2(c3cc(C#CC4(O)CCCCCC4)ccc31)[C@H](C(=O)N1CCN(c3ncccn3)CC1)[C@H]1C(=O)O[C@H](c3ccccc3)[C@H](c3ccccc3)N1[C@@H]2c1ccc(OCCO)cc1`, the composite z-score in assay [1] is 1.4; in assay [2] it was 0.0932; in assay [3], -0.0616; in [5], 1.18; in assay [6], 1.3; in assay [7], 0.729. For the same compound, the composite z-score in assay [8] was found to be 1.19; in assay [9], 0.738; in assay [10], 0.274; in [11] it was 1.01; in assay [13], 0.519; in assay [14] it was 0.942. Also, the composite z-score in assay [15] worked out at 0.0751; in assay [16], 0.0136; in [17], 0.637; in assay [18], 0.42; in [19] it was 0.889; in assay [20], 1.33. Moreover, the z-score in [4] is -0.702 (inactive); in assay [12], -1.38.

With `CO[C@H]([C@@H](C)[C@H](OC)c1ccccc1)[C@H](C)[C@@H](OC)[C@H](C)C(C)=O`, the composite z-score is -0.275 in assay [1]; -0.442 in [2]; -0.117 in [3]; 0.173 in assay [5]; -0.641 in assay [6]; -0.577 in assay [7]. Further, the composite z-score was -0.523 in [8]; 0.345 in assay [9]; 0.782 in assay [10]; -0.431 in assay [11]; 0.402 in assay [13]; -1.1 in assay [14]. Further, the composite z-score in [15] was -0.0474; in assay [16], 0.0101; in [17], -0.367; in assay [18], -0.0286; in assay [19] it was -0.482; in assay [20], -0.847. Further, the z-score was 0.116 (inactive) in assay [4] and 1.14 in assay [12].

With `COc1ccccc1CN1C(=O)c2ccccc2[C@@H](C(=O)NCC(F)(F)F)[C@@H]1c1ccc(CO)cc1`, the composite z-score was 1.68 in [1]; -0.139 in [2]; 0.245 in assay [3]; 0.956 in assay [5]; 0.715 in assay [6]; 0.0304 in assay [7]. The composite z-score was 0.941 in [8]; 0.0666 in assay [9]; 0.218 in assay [10]; 1.44 in assay [11]; -0.155 in [13]; 0.313 in assay [14]. For the same compound, the composite z-score is 0.229 in assay [15]; -0.107 in [16]; 0.0446 in [17]; -0.425 in [18]; 0.488 in [19]; 0.472 in assay [20]. Further, the z-score was -0.14 (inactive) in assay [4] and -1.26 in [12].

Take `CO[C@@H]1COC(=O)CCC[C@@H](C)[C@H](OC)COC(=O)CCC[C@H]1C`: the composite z-score in [1] is 0.691; in assay [2], -0.224; in assay [3], -0.755; in assay [5] it was 0.0939; in assay [6], 0.534; in assay [7], 0.379. Further, the composite z-score was 0.715 in assay [8]; 0.731 in assay [9]; -0.0672 in assay [10]; -0.341 in [11]; 0.862 in assay [13]; -0.454 in assay [14]. The composite z-score in [15] was -0.966; in assay [16], -0.0445; in assay [17], -0.206; in assay [18] it was -0.303; in assay [19], 0.665; in assay [20], -0.12. The results for the z-score in assay [4] and in assay [12] were 0.349 (inactive) and -1.38, respectively.

As to `C[C@@H](c1ccccc1)N1C(=O)[C@H]2[C@H]3[C@H](O)[C@H](O)CC(=NOC[C@@H](O)COCc4ccco4)[C@@H]3CC[C@H]2C1=O`, the composite z-score is 0.693 in assay [1]; -0.349 in assay [2]; -0.402 in assay [3]; -0.953 in assay [5]; -0.468 in [6]; -0.0809 in assay [7]. Further, the composite z-score is -1.31 in [8]; -1.03 in assay [9]; -0.365 in assay [10]; -0.856 in assay [11]; -0.433 in assay [13]; -0.495 in assay [14]. The composite z-score is -0.307 in assay [15]; -0.124 in [16]; -0.0863 in [17]; -0.413 in assay [18]; -0.375 in assay [19]; 0.556 in [20]. For the same compound, the values for the z-score in [4] and in [12] were -0.115 (inactive) and 0.816, respectively.
